RE007 growth inh: less growth of the S. pombe RE007 Vpr strain. S. pombe RE007 Vpr strain, BacTiter-Glo ATP luminescence, 24 h. Potency, µM (doses to about 92.2 µM), without a hit: top-dose activity change, negative = less growth, usual class: inhibitors. 360,000 tested, 0.21% active. AID 651644; active = well fitted falling curve with a large enough effect; inconclusive = small, poorly fitted or top-dose-only effect; inactive = no such curve, though single readings can be large or run the other way; note: potency is the fitted concentration of half-maximal effect; nearly all actives have a fitted effect of over 50% in size
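Fission yeast RE007 carrying one integrated HIV-1 vpr copy, seeded at OD 0.01 in PMG+AL medium with 23 nL pinned compound. Grown 24 h at 30 degrees; viability read by BacTiter-Glo luminescence after 5 min.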
Sm TGR inh: S. mansoni TGR enzyme inhibition | 360,000 tested, 3% active | Q962Y6 | Potency, µM (series often up to 114 µM), for inactives: top-dose activity change, negative = inhibition, most hits filed as inhibitors | AID 485364 | purified TGR, DTNB reduction, TNB absorbance 405 nm; note: potency is the fitted concentration of half-maximal effect; nearly all actives have a fitted effect of over 60% in size
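TGR 20 nM + NADPH 100 uM (dispensed conc.), cpd preinc 15 min RT; start with NADPH (500 uM addition) then DTNB (15 mM addition). Kinetic TNB absorbance, 405 nm filter. Four-parameter Hill fit across titration.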
Tb PYK inh: inhibitors of Trypanosoma brucei pyruvate kinase | TbPYK enzyme, Kinase-Glo Plus ATP luminescence, 45 min | Potency, µM (titrated, usually from 76.8 µM), inactives show at the top dose activity, negative = inhibition, most hits filed as inhibitors | 410,000 tested, 0.12% active | AID 624173; note: potency is the fitted concentration of half-maximal effect; nearly all actives have a fitted effect of over 50% in size
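Readout: single end-point luminescence (Kinase-Glo Plus, 10 min). Reaction conditions were TbPYK/substrate plus 130 uM ADP, 45 min at RT, pH 7.2 TEA buffer. No-enzyme wells served as controls, and data were normalized before concentration-response fitting.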
FMDV inh: antivirals against foot and mouth disease virus; FMDV antiviral cell-based qHTS; Potency, µM (series often up to 57.9 µM), without a hit: at the top dose activity change, negative = inhibition, most hits filed as inhibitors; 410,000 tested, 1.2% active; calls by dose curve; tested in HEK293T cells; note: read-out not given here; potency is the fitted concentration of half-maximal effect; nearly all actives have a fitted effect of over 45% in size
HCMV antiviral: inhibitors of human cytomegalovirus; activity change, negative = inhibition, % at 57.5 µM; HFF cells, HCMV-luciferase reporter, 72 h; hits give low values; 410,000 tested, 4.5% active; AID 1259415; in the data active = activity change below about -60%; inconclusive = no clear call, values can overlap the other calls; inactive = above about -39%
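Human foreskin fibroblasts infected with luciferase-reporter HCMV at MOI 1 PFU/cell, compounds at two doses. Luciferase measured 72 h post infection; normalized to buffer-only basal and Salinomycin (10uM) controls.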
Giardia FBPA inh: Giardia lamblia aldolase inhibition. A8B2U2. purified Giardia FBPA. Potency, µM (doses to about 59.6 µM), for inactives: at the highest dose activity, negative = inhibition, actives largely listed as inhibitors. 290,000 tested, 0.71% active. AID 2451; note: potency is the fitted concentration of half-maximal effect; nearly all actives have a fitted effect of over 55% in size
Target sequence (A8B2U2 whole entry, looked up): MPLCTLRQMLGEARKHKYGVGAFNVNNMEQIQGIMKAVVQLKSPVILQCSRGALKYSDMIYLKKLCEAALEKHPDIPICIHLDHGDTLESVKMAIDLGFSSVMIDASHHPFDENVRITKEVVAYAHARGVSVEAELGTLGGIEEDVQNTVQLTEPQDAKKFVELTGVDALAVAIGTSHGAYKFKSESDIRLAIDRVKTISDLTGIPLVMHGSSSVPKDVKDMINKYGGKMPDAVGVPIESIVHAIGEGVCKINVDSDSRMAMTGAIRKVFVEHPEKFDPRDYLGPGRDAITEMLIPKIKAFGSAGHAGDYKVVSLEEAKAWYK
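40 nM FBPA preincubated 10 min at RT with compound (up to 57.5 uM final), then substrate plus GAPDH/TPI/NAD/arsenate coupling and diaphorase/resazurin added. Fluorescence read after 20 min at RT, 525/598 nm.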
* marks the source's active call; other numbers are inactive results; ? = inconclusive; nt = not tested or not shown; + = active, no number; [ ] = remark or other dose. Only some compounds are listed: those with a hit (about 7.7% of all), similar ones and a draw of the others. Unless noted, calls come from the whole dose curve; as a rule, active = well fitted curve in the direction sought with a large enough effect; inconclusive = small, poorly fitted or top-dose-only effect, or another doubt; inactive = no such curve, though single readings can be large; an effect the other way counts as inactive or inconclusive. % is set by controls: 0 for no effect and ±100 for the full control effect.

SMILES	RE007 growth inh	Sm TGR inh	Tb PYK inh	FMDV inh	HCMV antiviral	Giardia FBPA inh
Cc1ccc(C)n1-c1c(C(=O)NCC(C)c2ccccc2)sc2ncccc12 (stereo unspecified)	nt	-34%	0%	0%	10	nt
CCOCCCNC(=O)CCc1ccc(-n2cnc3cccnc32)cc1	2%	0%	-7%	4%	-67*	5%
O=S(=O)(c1ccccc1)N1CCN=C1SCc1c(F)cccc1Cl	19%	8%	-5%	-20%	-80*	-17%
Cc1ccsc1/C=N/NC(=O)c1c[nH]c2ccccc12	12%	-2%	0%	45%	152	-6%
Cc1ccc(S(=O)(=O)N(C)Cc2ccc(C(=O)N/N=C/c3ccc(OC(F)F)cc3OC(F)F)cc2)cc1	-2%	-8%	2%	6.3µM*	?	-4%
COc1ccc(NC(=O)CSc2nncn3c2cc2oc(C)cc23)cc1OC	nt	-14%	3%	-26%	-6	nt
Cc1ccc(NC(=O)Cn2c(CCC(=O)O)ccc2-c2cccs2)cc1Cl	43%	25µM*	-18%	-4%	-34	23%
O=C(CC1SC2=NCCN2C1=O)Nc1ccc(Cl)cc1 (stereo unspecified)	-6%	8%	-9%	6%	38	0%
O=C(NC1CCCCC1)C(c1cccnc1)N(C(=O)CCl)c1ccc(F)cc1 (stereo unspecified)	22%	-5%	-5%	?	-99*	0%
COc1ccc(-n2c(=O)c3c(c4cc(OC)ccc4n3C)n(Cc3cccc(OC)c3)c2=O)cc1	nt	1%	4%	-10%	2	nt
O=c1cc(N2CCOCC2)oc2c(-c3ccccc3)cccc12	nt	nt	nt	-23%	nt	-2%
Cc1ccn2c(NC3CCCC3)c(-c3cccs3)nc2c1	-9%	20µM*	-26%	-24%	-27	?
O=C(CN1CCN(C(=O)CNC(=O)c2ccc3c(c2)OCO3)CC1)Nc1ccccc1Cl	-11%	-14%	5%	?	-1	nt
COc1ccc(OC)c(NC(=O)CCn2c(=S)[nH]c3ccccc3c2=O)c1	15%	6%	-1%	2%	?	nt
CC(C)(C)OC(=O)[C@H](Cc1ccccc1)NC(=O)c1nc[nH]c1C(=O)N[C@@H](Cc1ccccc1)C(=O)OC(C)(C)C	7%	12%	-4%	?	-68*	-17%
Cc1ccc(N2C(=O)C(CC(=O)Nc3ccc(F)cc3)N(CCC3=CCCCC3)C2=O)cc1 (stereo unspecified)	nt	-2%	-2%	2%	-26	nt
COc1ccc(NC(=O)CSc2nc(-c3ccco3)nc3cc(=O)[nH]n23)cc1	nt	10µM*	0%	-17%	-1	nt
O=C(NC(=S)Nc1ccc(S(=O)(=O)N2CCCCC2)cc1)c1cccs1	-1%	?	4%	-12%	-15	?
COCCN(C(=O)CC1C(=O)NCCN1Cc1ccc(-c2ccccc2)cc1)C(C)C (stereo unspecified)	6%	40µM*	0%	-12%	-23	-15%
CC(=O)c1c(C)[nH]c(C(=O)COc2ccc3ccc(=O)oc3c2)c1C	-1%	-6%	-2%	28µM*	-10	nt
CN1C(=O)/C(=C\c2ccc(N3CCCCCC3)cc2)C(=O)NC1=S	-2%	?	?	-22%	-1	-13%
CC(=O)N1CCc2c(sc3nc(SCC(C)C)n(-c4ccc(C)c(Cl)c4)c(=O)c23)C1	nt	-22%	-2%	-23%	-11	nt
O=C(C1CCC1)N1CCCc2cc(S(=O)(=O)N3CCN(c4cccc(Cl)c4)CC3)ccc21	nt	5%	0%	-28%	-9	nt
Cc1nc2sc(C(c3ccccc3)N3CC(C)OC(C)C3)c(O)n2n1 (stereo unspecified)	11%	5%	-12%	28%	43	6%
COc1cccc(NC(=O)c2ccc(NC(C)=O)cc2)c1	14%	-3%	6%	29%	46	-6%
SMILES	RE007 growth inh	Sm TGR inh	Tb PYK inh	FMDV inh	HCMV antiviral	Giardia FBPA inh
CCCNC(=O)COCc1cc(-c2ccc(F)cc2)on1	nt	9%	-2%	21%	6	nt
CC(C)n1c(SCC(=O)Nc2nc3ccccc3s2)nc2c1c(=O)n(C)c(=O)n2C	9%	nt	-4%	22µM*	67	nt
COCCNC(=O)c1cc2n(n1)CCCN(Cc1ccc(C)cc1)C2=O	nt	2%	-1%	12%	-1	nt
COc1ccc(Br)cc1CNC(=O)CN1C(=O)c2cccnc2Oc2ccc(C)cc21	nt	-3%	-3%[15.4 µM]	-5%	+	nt
COc1ccc(CCNC(=O)C2CCCN(c3ncccn3)C2)cc1 (stereo unspecified)	2%	6%	0%	31%	-69*	1%
CCCCOc1ccc(C(=O)Nc2ccncc2)cc1	9%	6%	-5%	?	-76*	-2%
S=C1Cc2ccccc2N1	5%	-27%	-23%	32µM*	-83*	-17%
CCN(CC)C(=O)c1ccc(Oc2ccc([N+](=O)[O-])cc2Cl)cc1	33%	-18%	3%	?	46	3%
O=C(Nc1cccs1)Nc1c(F)c(F)cc(F)c1F	1%	-14%	0%	24%	8	-9%
CCN(CC)c1ccc(/C=N/Nc2nc(C)cc(=O)[nH]2)c(O)c1	-8%	4%	2%	15%	-98*	-21%
COc1cc(/C=C(\C#N)c2nc3ccc(C)cc3[nH]2)ccc1OC(C)C	nt	4%	9%	15%	-68*	nt
COc1ccc(NC(=O)Cn2ncc(Cl)c(Cl)c2=O)cc1S(=O)(=O)N1CCOCC1	nt	10µM*	-13%	40µM*	-100*	-3%
O=C(Nc1ccccc1F)Nc1cccnc1Cl	-9%	nt	-2%	23%	3	nt
COc1ccc(CCNC(=O)c2ccc(CS(=O)(=O)Cc3ccc(C)cc3)o2)cc1OC	3%	nt	-2%	-11%	?	nt
CCSc1nc(-c2ccccc2)nc(C(Cl)Cl)n1	4%	-4%	-8%	-17%	-82*	4%
COC(CN(C(=O)CCl)C(C(=O)NC1CCCCC1)c1ccc(C)cc1)OC (stereo unspecified)	-15%	45µM*	-2%	?	-29	-2%
COc1cc(Br)c(CNCCc2ccc3c(c2)OCO3)cc1OC	2%	-31%	4%	-10%	44	?
Cc1c(Cl)cccc1-n1nnc(-c2nc(-c3ccc4c(c3)OCO4)no2)c1C	nt	-3%	-5%	11%	20	nt
O=C(N/N=C/c1ccccc1)c1n[nH]c2c1CCCC2	15%	7%	2%	-28%	9	1%
CCOc1ccc(CCN2C(=O)C(=O)N([C@@H](Cc3ccccc3)CN3CCC[C@H]3CN3C(=O)C(=O)NC[C@@H]3Cc3ccccc3)C[C@@H]2Cc2ccccc2)cc1	15%	nt	4%	?	-65*	nt

Compound activity deposited in PubChem by National Center for Advancing Translational Sciences (NCATS).
